# Results taken from PubChem BioAssay (NCATS).
# A number with no mark means an inactive call. Results filed as inconclusive are left out. A call without a number means that no potency is given here. The source made the active and inactive calls. Unless noted, calls follow the shape of the dose curve; as a rule, active = well fitted curve in the direction sought with a large enough effect; inconclusive = small, poorly fitted or top-dose-only effect, or another doubt; inactive = no such curve, though single readings can be large; an effect the other way counts as inactive or inconclusive.
# Assays:
# [1] = test system: UISO; test: qHTS assay to identify novel small-molecules to repurpose for Merkel cell carcinoma treatment (AID 1296009); conditions: MCC and control cell lines, CellTiter-Glo viability, 72 h; series mostly up to 46 µM; also: nearly all actives have a fitted effect of over 60% in size; also: potency is read from the fitted curve at half-maximal effect
# Procedure, shortened: (§1)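 Viability readout: ATP luminescence (CellTiter-Glo) after 72 hr drug exposure at 37 degree celsius. Dose-response format was 8 points for NPC and 11 points for MIPE; data normalized to in-plate controls.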
# [2] = test system: WaGa; test: as above; conditions: MCC and control cell lines, CellTiter-Glo viability, 72 h; series mostly up to 46 µM
# Procedure, shortened: as §1
# [3] = test system: C33A; test: Primary qHTS to identify gynecologic anti-cancer compounds using libraries of approved drugs and bioactive compounds (AID 1345084); conditions: Gynecologic cancer cell panel viability, ATPlite luminescence, 48 h; series mostly up to 57.5 µM; also: nearly all actives have a fitted effect of over 55% in size; also: potency is read from the fitted curve at half-maximal effect
# Procedure, shortened: (§2)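 Measured: luminescence after ATPlite addition (15 min, RT). Exposure: 48 h, 37 C, 5% CO2.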
# [4] = test system: CASKI; test: as above; conditions: Gynecologic cancer cell panel viability, ATPlite luminescence, 48 h; series mostly up to 57.5 µM
# Procedure, shortened: as §2
# [5] = test system: Es-2; test: as above; conditions: Gynecologic cancer cell panel viability, ATPlite luminescence, 48 h; series mostly up to 57.5 µM
# Procedure, shortened: as §2
# [6] = test system: HeLa; test: as above; conditions: Gynecologic cancer cell panel viability, ATPlite luminescence, 48 h; series mostly up to 57.5 µM
# Procedure, shortened: as §2
# [7] = test system: Hek293T; test: as above; conditions: Gynecologic cancer cell panel viability, ATPlite luminescence, 48 h, control line for the selectivity index; series mostly up to 57.5 µM
# Procedure, shortened: as §2
# [8] = test system: JEG-3; test: as above; conditions: Gynecologic cancer cell panel viability, ATPlite luminescence, 48 h; series mostly up to 57.5 µM
# Procedure, shortened: as §2
# [9] = test system: OV90; test: as above; conditions: Gynecologic cancer cell panel viability, ATPlite luminescence, 48 h; series mostly up to 57.5 µM
# Procedure, shortened: as §2
# [10] = test system: PA-1; test: as above; conditions: Gynecologic cancer cell panel viability, ATPlite luminescence, 48 h; series mostly up to 57.5 µM
# Procedure, shortened: as §2
# [11] = test system: SKOV3; test: as above; conditions: Gynecologic cancer cell panel viability, ATPlite luminescence, 48 h; series mostly up to 57.5 µM
# Procedure, shortened: as §2
# [12] = test system: Tov-21-G; test: as above; conditions: Gynecologic cancer cell panel viability, ATPlite luminescence, 48 h; series mostly up to 57.5 µM
# Procedure, shortened: as §2
# [13] = test system: Tov112D; test: as above; conditions: Gynecologic cancer cell panel viability, ATPlite luminescence, 48 h; series mostly up to 57.5 µM
# Procedure, shortened: as §2
# [14] = test system: astro; test: Drug repurposing screens with cells derived from glioblastoma tumor samples (AID 1345199); conditions: viability, ATP luminescence, 48 h; series mostly up to 45.9 µM; also: nearly all actives have a fitted effect of over 40% in size; also: potency is read from the fitted curve at half-maximal effect
# Procedure, shortened: (§3)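 Primary testing used CD133+ neurospheres from four GBM patients, seven concentrations, 48 h exposure and ATP-based viability; confirmation added three slower-growing patient lines.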
# [15] = as above; conditions: GBM patient neurospheres viability, ATP luminescence, 48 h
# Procedure, shortened: as §3
# [16] = test system: CAOV3; test: Primary qHTS to identify gynecologic anti-cancer compounds using libraries of approved drugs and bioactive compounds (AID 1345084); conditions: Gynecologic cancer cell panel viability, ATPlite luminescence, 48 h; series mostly up to 57.5 µM; also: nearly all actives have a fitted effect of over 55% in size; also: potency is read from the fitted curve at half-maximal effect
# Procedure, shortened: as §2
# [17] = biological target: Nuclear receptor subfamily 1 group I member 2 (Rattus norvegicus) (UniProt Q9R1A7); test: qHTS assay for small molecule activators of the rat pregnane X receptor (rPXR) signaling pathway (AID 651751; call rule not given here); conditions: rPXR reporter cells, luciferase (One-Glo), 24 h
# [18] = qHTS assay for small molecule activators of the human pregnane X receptor (PXR) signaling pathway (AID 720659; call rule not given here)
# [19] = qHTS assay to identify inhibitors of the type 1 interferon - major histocompatibility complex class I in skeletal muscle: Counter screen cell viability and HiBit confirmation (AID 1347412); conditions: iHSKM muscle cells + IFN-b, HiBiT or CellTiter-Glo, 24 h; HiBiT; also: potency is read from the fitted curve at half-maximal effect; nearly all actives have a fitted effect of over 60% in size
# Procedure, shortened: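 Myoblasts (C25cl48, HLA-B HiBiT) seeded in medium without dexamethasone, IFN-b 4 ng/ml added except unstimulated columns; 1 hr later compounds pinned (12-pt 1:3, top 46 uM final). Incubated 24 hrs, lysed 10 min, luminescence measured.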
# [20] = at 45.9 µM (top of the series), tumour line B
# [21] = at 45.9 µM (top of the series), tumour line D
# Chain of Nuclear receptor subfamily 1 group I member 2 (Rattus norvegicus) (Q9R1A7 whole entry, looked up): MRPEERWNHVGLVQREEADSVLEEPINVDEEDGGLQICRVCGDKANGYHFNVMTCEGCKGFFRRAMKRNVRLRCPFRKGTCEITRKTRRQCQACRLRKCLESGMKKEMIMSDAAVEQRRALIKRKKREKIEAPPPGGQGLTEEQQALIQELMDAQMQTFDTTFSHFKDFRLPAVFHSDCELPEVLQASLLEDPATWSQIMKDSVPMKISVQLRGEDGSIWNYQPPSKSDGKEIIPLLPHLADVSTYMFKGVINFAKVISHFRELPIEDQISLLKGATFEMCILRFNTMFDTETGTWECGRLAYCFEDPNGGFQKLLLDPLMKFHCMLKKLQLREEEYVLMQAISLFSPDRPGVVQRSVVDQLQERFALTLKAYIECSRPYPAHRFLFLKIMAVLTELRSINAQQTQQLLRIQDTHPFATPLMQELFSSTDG
smiles,measurement,setting,value
ClC1=C(Cl)C2(Cl)C(CBr)CC1(Cl)C2(Cl)Cl (stereo unspecified),Potency,[1],inactive
same,Potency,[2],inactive
same,Potency,[3],inactive
same,Potency,[4],inactive
same,Potency,[5],inactive
same,Potency,[6],inactive
same,Potency,[7],inactive
same,Potency,[8],inactive
same,Potency,[9],inactive
same,Potency,[10],inactive
same,Potency,[11],inactive
same,Potency,[12],inactive
same,Potency,[13],inactive
same,Potency,[14],inactive
COc1cc(CC(C)N)cc2c1OCO2 (stereo unspecified),Potency,[1],inactive
same,Potency,[2],inactive
same,Potency,[3],inactive
same,Potency,[4],inactive
same,Potency,[5],inactive
same,Potency,[6],inactive
same,Potency,[7],inactive
same,Potency,[8],inactive
same,Potency,[9],inactive
same,Potency,[10],inactive
same,Potency,[12],inactive
same,Potency,[13],inactive
same,"activity, negative = cell killing","[15]; at 108 µM (top of the series), tumour line B",-12.8%
same,Potency,[15]; tumour line A,35.5 µM (active)
same,Potency,[14],inactive
COP(=S)(OC)Oc1ccc(S(N)(=O)=O)cc1,Potency,[1],inactive
same,Potency,[2],inactive
same,Potency,[3],inactive
same,Potency,[4],inactive
same,Potency,[5],inactive
same,Potency,[6],inactive
same,Potency,[7],inactive
same,Potency,[8],inactive
same,Potency,[9],inactive
same,Potency,[10],inactive
same,Potency,[11],inactive
same,Potency,[12],inactive
same,Potency,[13],inactive
same,"activity, negative = cell killing",[15]; [20],-9.2%
same,"activity, negative = cell killing",[15]; [21],-4.94%
same,Potency,[14],inactive
CN1[C@@H]2CC[C@H]1CC(OC(=O)c1cc(Cl)cc(Cl)c1)C2 (stereo partly specified),Potency,[1],inactive
same,Potency,[2],inactive
same,Potency,[3],inactive
same,Potency,[4],inactive
same,Potency,[5],inactive
same,Potency,[6],inactive
same,Potency,[8],inactive
same,Potency,[11],inactive
same,Potency,[12],inactive
same,Potency,[13],inactive
same,Potency,[14],inactive
O=C(CCl)c1ccc(Cl)cc1Cl,Potency,[1],inactive
same,Potency,[3],inactive
same,Potency,[16],inactive
same,Potency,[4],inactive
same,Potency,[5],inactive
same,Potency,[6],inactive
same,Potency,[7],inactive
same,Potency,[8],inactive
same,Potency,[9],inactive
same,Potency,[10],inactive
same,Potency,[11],inactive
same,Potency,[12],inactive
same,Potency,[13],inactive
same,"activity, negative = cell killing",[15]; [21],-23.6%
same,Potency,[14],12.6 µM (active)
same,max response,[17],-0.907%
same,outcome,[18],inactive
Oc1ccc([C@H]2CNCc3c2ccc(O)c3O)cc1O,Potency,[1],inactive
same,Potency,[3],inactive
same,Potency,[16],inactive
same,Potency,[4],inactive
same,Potency,[5],inactive
same,Potency,[6],inactive
same,Potency,[7],inactive
same,Potency,[8],inactive
same,Potency,[9],inactive
same,Potency,[10],inactive
same,Potency,[11],inactive
same,Potency,[12],inactive
same,Potency,[13],inactive
same,"activity, negative = cell killing",[15]; [20],-19.9%
same,"activity, negative = cell killing",[15]; [21],-11.1%
same,"activity, negative = cell killing","[15]; at 46 µM (top of the series), tumour line A",-27.2%
C[C@@H]1O[C@@H](O[C@@H]2C=C3CC[C@@H]4[C@H](CC[C@]5(C)[C@@H](c6ccc(=O)oc6)CC[C@]45O)[C@@]3(C)CC2)[C@H](O)[C@H](O)[C@H]1O,Potency,[1],0.0038 µM (active)
same,Potency,[2],0.0027 µM (active)
same,Potency,[8],inactive
same,Potency,[19],0.0125 µM (active)
O=C(N[C@@H]1N=C(c2ccccc2F)c2cccc3c2N(CC3)C1=O)c1cc2ccccc2[nH]1,Potency,[1],2.99 µM (active)
same,Potency,[2],inactive
same,Potency,[6],12.6 µM (active)
same,"activity, negative = cell killing",[15]; [20],-3.52%
same,"activity, negative = cell killing",[15]; [21],-3.25%
C[C@H](N)[C@H](O)c1ccc(O)c(O)c1,Potency,[1],inactive
same,Potency,[2],inactive
same,Potency,[3],inactive
same,Potency,[4],inactive
same,Potency,[8],inactive
same,Potency,[11],25.1 µM (active)
same,"activity, negative = cell killing",[15]; [20],-8.55%
same,"activity, negative = cell killing",[15]; [21],-15.2%
